# Test results taken from PubChem BioAssay (Tox21).
# Inconclusive results are not listed. Entries that show only a call come without a potency. A number with no mark means an inactive call. Calls of active or inactive are those of the source. Unless noted, the call rests on the fitted dose curve; in most records, active means well fitted curve in the direction sought with a large enough effect in the repeat runs; inconclusive means weak or mixed curves; inactive means no such curve, though single readings can be large; an effect the other way counts as inactive or inconclusive.
# Columns and labels:
# [1] = biological target: Retinoic acid receptor RXR-alpha (Homo sapiens) (UniProt P19793); assay: qHTS assay to identify small molecule agonists of the RXR signaling pathway (AID 1159527; calls by dose curve; further: nearly all actives have a fitted effect of over 35% in size)
# Sequence of Retinoic acid receptor RXR-alpha (Homo sapiens) (P19793 whole entry, looked up): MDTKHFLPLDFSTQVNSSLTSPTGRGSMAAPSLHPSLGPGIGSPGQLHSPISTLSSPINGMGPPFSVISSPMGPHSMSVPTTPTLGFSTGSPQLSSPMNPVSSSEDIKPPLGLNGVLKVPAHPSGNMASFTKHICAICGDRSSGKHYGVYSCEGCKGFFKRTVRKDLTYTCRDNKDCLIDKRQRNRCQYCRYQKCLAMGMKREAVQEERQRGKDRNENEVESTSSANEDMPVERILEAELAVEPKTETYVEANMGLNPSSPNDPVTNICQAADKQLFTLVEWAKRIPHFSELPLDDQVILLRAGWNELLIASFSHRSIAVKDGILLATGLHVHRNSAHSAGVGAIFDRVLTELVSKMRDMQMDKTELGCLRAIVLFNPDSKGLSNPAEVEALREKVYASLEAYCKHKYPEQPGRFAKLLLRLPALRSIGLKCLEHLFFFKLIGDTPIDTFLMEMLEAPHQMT
# Method in brief: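 GeneBLAzer RXR-alpha-UAS-bla HEK 293T cells in 2% charcoal-stripped FBS medium were exposed to compounds for 16 hr at 37 C in agonist mode. Beta-lactamase reporter read as 460/530 nm FRET ratio after 2 hr substrate loading.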
# [2] = qHTS assay to identify small molecule agonists of the RXR signaling pathway - cell viability counter screen (AID 1159529); further: nearly all actives have a fitted effect of over 50% in size
# Method in brief: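 RXR-alpha-UAS-bla HEK 293T cells in medium with 2% charcoal-stripped FBS were pre-incubated 5 hr, then compound-treated 16 hr at 37 C. Viability was read by CellTiter-Glo luminescence in the same wells as the beta-lactamase assay, with tetraoctyl ammonium bromide as positive control.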
# [3] = qHTS assay to identify small molecule antagonists of the retinoid acid receptor (RAR) signaling pathway - cell viability counter screen (AID 1159551); further: nearly all actives have a fitted effect of over 35% in size
# Method in brief: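 Measured by luminescent ATP detection, viability reflects C3RL4 cells treated 6 h at 37 C with test chemicals in the presence of 1 uM (final) retinol.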
# [4] = qHTS assay to identify small molecule antagonists of the retinoic acid receptor (RAR) signaling pathway (AID 1159552; further: nearly all actives have a fitted effect of over 50% in size)
# Method in brief: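 Retinol signaling pathway inhibitors screened in C3RL4 RARE-luciferase reporter cells seeded overnight at 37 C, then compounds added with 1 uM (final) retinol as pathway substrate. After 6 hr at 37 C, luciferase luminescence read after 30 min at room temperature.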
# [5] = qHTS assay to identify small molecule agonists of the retinoic acid receptor (RAR) signaling pathway (AID 1159553); details: C3RL4 RARE luciferase reporter, agonist, 6 h; activation: at 73.3 µM (top of the series); further: potency means the concentration at half of the fitted maximal effect
# Method in brief: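 6 hr compound exposure (DMSO vehicle) of overnight-plated C3RL4 RARE-luc cells at 37 C; luminescence quantified after 30 min RT with luciferase reagent.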
# [6] = qHTS assay to identify small molecule antagonists of the estrogen related receptor (ERR) signaling pathway from Tox21 library - cell viability counter screen (AID 1224834); further: nearly all actives have a fitted effect of over 30% in size
# Method in brief: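 Seeded ERR cells were rested 6 h at 37 C/5% CO2 before compounds, positive and negative controls or DMSO were added. Incubation continued for 17.5 h, and viability was then quantified by CellTiter-Fluor fluorescence.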
# [7] = qHTS assay to identify small molecule agonists of the constitutive androstane receptor (CAR) signaling pathway - cell viability counter screen (AID 1224836); further: nearly all actives have a fitted effect of over 45% in size
# Method in brief: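 HepG2 cells stably carrying hCAR and a CYP2B6-2.2kb reporter; 15-concentration compounds plus PK11195 (final 0.75 uM), 23 hr at 37 C/5% CO2. Viability read by CellTiter-Fluor fluorescence.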
# [8] = qHTS assay to identify small molecule antagonists of the constitutive androstane receptor (CAR) signaling pathway - cell viability counter screen (AID 1224837); further: nearly all actives have a fitted effect of over 45% in size
# Method in brief: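 To flag cytotoxic false antagonists, HepG2 hCAR/CYP2B6-2.2kb cells were treated 23 hr with 15-concentration compound series and 50 nM CITCO at 37 C/5% CO2; CellTiter-Fluor fluorescence was the measured end point.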
# [9] = biological target: Nuclear receptor subfamily 1 group I member 3 (Homo sapiens) (UniProt Q14994); assay: qHTS assay to identify small molecule antagonists of the constitutive androstane receptor (CAR) signaling pathway (AID 1224838);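 further: HepG2 cells stably expressing hCAR with CYP2B6 luciferase reporter stimulated by CITCO; nearly all actives have a fitted effect of over 40% in size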
# Sequence of Nuclear receptor subfamily 1 group I member 3 (Homo sapiens) (Q14994 whole entry, looked up): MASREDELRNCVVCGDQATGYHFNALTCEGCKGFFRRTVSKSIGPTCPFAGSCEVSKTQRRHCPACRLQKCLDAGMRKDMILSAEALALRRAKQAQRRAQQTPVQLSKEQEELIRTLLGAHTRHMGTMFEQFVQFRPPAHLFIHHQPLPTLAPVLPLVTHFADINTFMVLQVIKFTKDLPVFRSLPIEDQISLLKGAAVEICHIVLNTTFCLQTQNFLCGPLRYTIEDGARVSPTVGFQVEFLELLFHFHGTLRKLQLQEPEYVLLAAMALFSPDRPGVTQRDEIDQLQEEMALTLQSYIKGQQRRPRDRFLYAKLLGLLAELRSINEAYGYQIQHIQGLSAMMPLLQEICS
# Method in brief: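 Human hepatoma HepG2 cells expressing hCAR and a CYP2B6 promoter (2.2 kb) luciferase construct; compound titration (15 points) with 50 nM CITCO final, 24 h at 37 C/5% CO2; luminescence via ONE-Glo after 30 min at room temperature.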
# [10] = biological target: Luciferin 4-monooxygenase (Photinus pyralis) (UniProt P08659); assay: qHTS assay to identify small molecule inhibitors of firefly luciferase (AID 1224835); further: nearly all actives have a fitted effect of over 25% in size
# Sequence of Luciferin 4-monooxygenase (Photinus pyralis) (P08659 whole entry, looked up): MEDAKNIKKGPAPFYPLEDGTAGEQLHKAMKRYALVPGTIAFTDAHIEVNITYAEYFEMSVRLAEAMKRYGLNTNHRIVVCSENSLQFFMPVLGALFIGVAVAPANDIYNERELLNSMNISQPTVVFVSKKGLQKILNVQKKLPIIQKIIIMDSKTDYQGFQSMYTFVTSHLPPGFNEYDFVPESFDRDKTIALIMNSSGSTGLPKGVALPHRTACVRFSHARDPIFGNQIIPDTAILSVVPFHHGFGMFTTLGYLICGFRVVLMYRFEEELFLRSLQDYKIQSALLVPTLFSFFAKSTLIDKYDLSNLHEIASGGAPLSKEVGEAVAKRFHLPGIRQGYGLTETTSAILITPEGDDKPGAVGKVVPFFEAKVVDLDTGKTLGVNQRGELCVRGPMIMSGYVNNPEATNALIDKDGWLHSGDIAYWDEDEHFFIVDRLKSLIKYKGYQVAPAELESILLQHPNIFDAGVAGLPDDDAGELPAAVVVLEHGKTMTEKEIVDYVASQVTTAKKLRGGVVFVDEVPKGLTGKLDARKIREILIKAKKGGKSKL
# Method in brief: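 Inhibition of purified Photinus luciferase is measured by luminescence. Substrate levels (D-luciferin, ATP) sit at their KM values. Each compound is tested in a concentration series.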
Compound,Potency [1],outcome [2],outcome [3],Potency [4],Potency [5],Potency [6],outcome [7],Potency [8],Potency [9],Potency [10]
O=C1c2ccccc2-c2ccccc21,inactive,inactive,inactive,inactive,inactive,inactive,inactive,inactive,inactive,–
NS(=O)(=O)c1cc2c(cc1Cl)NC(C(Cl)Cl)NS2(=O)=O (centres undefined),inactive,inactive,inactive,–,inactive,inactive,inactive,inactive,–,inactive
O=c1[nH]c(=O)c2ccccc2o1,inactive,inactive,inactive,inactive,–,inactive,inactive,inactive,–,inactive
CC(C)C(=O)Nc1cccc(C(F)(F)F)c1,inactive,inactive,inactive,inactive,inactive,inactive,inactive,inactive,inactive,–
CCCCCCCC[Si](OCC)(OCC)OCC,inactive,inactive,inactive,–,inactive,inactive,inactive,inactive,–,inactive
C[C@H](CCC(=O)O)[C@H]1CC[C@H]2[C@@H]3[C@H](O)C[C@@H]4C[C@H](O)CC[C@]4(C)[C@H]3C[C@H](O)[C@]12C,inactive,inactive,inactive,inactive,–,inactive,–,inactive,–,inactive
O=CN1CCOCC1,inactive,inactive,inactive,–,inactive,inactive,inactive,inactive,–,inactive
C[C@@H]1C[C@H]2[C@@H]3C[C@H](F)C4=CC(=O)C=C[C@]4(C)[C@@]3(F)[C@@H](O)C[C@]2(C)[C@@]1(O)C(=O)CO,inactive,inactive,inactive,inactive,inactive,inactive,inactive,inactive,inactive,–
CCCCC(CC)CNC(=O)CC(C)OC(=O)CCC(=O)O (centres undefined),inactive,inactive,inactive,inactive,29.8 µM (active),inactive,inactive,inactive,inactive,–
C1CCN2C[C@@H]3C[C@@H](CN4CCCC[C@@H]34)[C@H]2C1,inactive,inactive,inactive,inactive,–,inactive,inactive,inactive,inactive,inactive
C=C(C)C(=O)OC,inactive,inactive,inactive,inactive,–,inactive,inactive,inactive,inactive,–
CC(CC(=O)O)CC(C)(C)C (centres undefined),inactive,inactive,inactive,inactive,–,inactive,inactive,inactive,inactive,inactive
C=C(C)[C@@H]1CC[C@@H](C)C[C@@H]1O,inactive,inactive,inactive,–,–,inactive,inactive,inactive,–,inactive
COc1cc2c3cc1Oc1cc(ccc1O)C[C@@H]1c4c(cc(OC)c(O)c4Oc4ccc(cc4)C[C@@H]3N(C)CC2)CC[N+]1(C)C,inactive,inactive,–,inactive,inactive,inactive,–,inactive,–,inactive
CCCCCCCC/C=C\CCCCCCCC(=O)OC[C@@H](O)[C@H]1OC[C@H](O)[C@H]1O,inactive,inactive,–,–,inactive,inactive,inactive,inactive,–,inactive
O=C(O)c1ccccc1C(=O)Nc1ccc(S(=O)(=O)Nc2nccs2)cc1,inactive,inactive,inactive,–,inactive,inactive,–,inactive,inactive,inactive
O=C(O)C(=O)Nc1cccc(-c2nn[nH]n2)c1,inactive,inactive,–,inactive,inactive,inactive,inactive,inactive,–,inactive
CCN(Cc1cccc(S(=O)(=O)O)c1)c1ccccc1,inactive,inactive,inactive,–,inactive,inactive,inactive,inactive,inactive,–
CN=C(NC#N)NCCSCc1csc(N=C(N)N)n1,inactive,inactive,–,inactive,inactive,inactive,inactive,inactive,–,inactive
